GLP-1R agonist: GLP-1 receptor (human) agonism; P43220; HEK293 GLP-1R CRE-luciferase, luminescence, 4-6 h; cells express a hypersensitive GLP-1R form; Potency, µM (highest dose often 45.6 µM), for the others: at the top dose activation, hits mostly activators; 380,000 compounds, 0.007% hits; also: % of control where 0% means no effect
Target sequence (P43220 whole entry, looked up): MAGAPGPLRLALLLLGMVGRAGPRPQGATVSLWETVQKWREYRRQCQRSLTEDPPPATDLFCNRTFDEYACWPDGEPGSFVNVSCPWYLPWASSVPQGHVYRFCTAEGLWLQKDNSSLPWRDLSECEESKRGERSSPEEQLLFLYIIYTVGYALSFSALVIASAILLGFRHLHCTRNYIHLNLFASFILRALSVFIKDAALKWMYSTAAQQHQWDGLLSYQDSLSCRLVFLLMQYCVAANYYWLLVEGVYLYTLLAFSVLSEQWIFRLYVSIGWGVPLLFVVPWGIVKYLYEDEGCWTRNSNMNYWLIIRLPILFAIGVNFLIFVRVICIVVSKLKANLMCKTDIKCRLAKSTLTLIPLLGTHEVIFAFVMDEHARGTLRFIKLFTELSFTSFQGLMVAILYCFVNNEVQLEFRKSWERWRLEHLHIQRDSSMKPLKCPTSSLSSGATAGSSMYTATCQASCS
TGFb SMAD3 inh: blocks TGF-b signaling; 410,000 compounds, 1.2% hits; HepG2 CAGA-GFP TGF-b/SMAD3 reporter, GFP fluorescence, 18 h; TGF-beta stimulated, 500 pg/mL final; Potency, µM (titrated, usually from 46.1 µM), for inactives: at the highest dose activity, negative = inhibition, most hits filed as inhibitors; also: % is scaled to controls: 0 for no effect and ±100 for the full control effect; nearly all actives have a fitted effect of over 65% in size
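TGF-beta reporter screen: HEPG2 CAGA-GFP, 1% FBS, 500 pg/mL TGF-beta final, 18 h; per-cell GFP summed per well; curves fitted and categorized by class.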
ATXN2 expr inh: ATXN2 expression inhibition. AID 1745845. 360,000 compounds, 0.72% hits. HEK-293 ATXN2-luciferase reporter, luminescence, 24 h. Potency, µM (titrated, usually from 57 µM), for inactives: top-dose activity change, negative = inhibition, hits mostly inhibitors; also: % is scaled to controls: 0 for no effect and ±100 for the full control effect; nearly all actives have a fitted effect of over 55% in size
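qHTS (up to 57 uM final) was run with 24 h compound exposure of reporter cells at 37 °C. Each well was multiplexed: SteadyGlo luminescence measured ATXN2-luciferase expression after a fluorogenic Gly-Phe-AFC viability readout (25 uM final).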
GLP1R inv ag: GLP-1 receptor (human) inverse agonism; P43220; HEK293 GLP-1R CRE-luciferase, luminescence, 24 h; GLP-1R form is constitutively active; Potency, µM (top dose mostly 38.3 µM), for inactives: top-dose activity change, negative = inhibition, actives largely listed as inhibitors; 410,000 compounds, 1.6% hits; also: % is scaled to controls: 0 for no effect and ±100 for the full control effect; nearly all actives have a fitted effect of over 55% in size
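Readout was luciferase luminescence, measured 12 min after detection reagent at room temperature. Beforehand, GLP-1R reporter HEK293 cells had sat 12 h, then received compounds for 24 hr at 37 deg C.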
HepG2 tox: counter-screen for TGF-b inhibitors: cytotoxicity in HepG2 cells; Potency, µM (highest dose often 46.1 µM), for the others: at the highest dose activity change, negative = cytotoxicity, hits mostly cytotoxic; HepG2 CAGA-GFP viability, ATP luminescence, 18 h; 410,000 compounds, 0.76% hits
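CellTiter-Glo luminescence gave cytotoxicity after 18 hours at 37 degrees C. The cells were HepG2 CAGA-GFP in 1% FBS DMEM, stimulated with 500 pg/mL TGF-beta after compound addition. %Activity was normalised to no-cell wells (complete cell-killing) and DMSO (no toxicity), and curves were fitted and classified.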
ATXN viability: viability counter-screen for ATXN expression inhibitors; S2 cells (HEK-293 line with an ATXN2-luciferase reporter) viability, CellTiter-Fluor protease fluorescence, 24 h; Potency, µM (highest dose often 56.7 µM), actives largely listed as cytotoxic; 400,000 compounds, 0.49% hits; also: nearly all actives have a fitted effect of over 40% in size
Starred values were filed as active, the others as inactive; i = inactive; ? = inconclusive; / = no result given; ! = repeats disagree. The list is not random: actives were taken first. Their share in the collection is about 3.7%. Calls follow the shape of the dose curve; as a rule, active = well fitted curve in the direction sought with a large enough effect; inconclusive = small, poorly fitted or top-dose-only effect, or another doubt; inactive = no such curve, though single readings can be large; an effect the other way counts as inactive or inconclusive. Potency is read from the fitted curve at half-maximal effect.

SMILES	GLP-1R agonist	TGFb SMAD3 inh	ATXN2 expr inh	GLP1R inv ag	HepG2 tox	ATXN viability
CC1CCC(NC(=O)c2ccc3c(c2)N(Cc2ccccc2)C(=O)c2ccccc2S3=O)CC1 (stereo not drawn)	0%	-6%	6%	?	-9%	i
CC(C)c1c(C(=O)N(C)Cc2cccc3ncccc23)cnn1-c1nccc(-c2ccco2)n1	/	/	/	/	/	i
CCCOc1ccc(C(=O)N2CCN(Cc3ccc4c(c3)OCO4)CC2)cc1	1%	-10%	-6%	7.9µM*	6%	i
Cc1ccc(CN2C(=O)CSC2c2ccccc2F)cc1 (stereo not drawn)	11%	-3%	-7%	10µM*	-5%	i
CCCCCCCCCCCCCC[N+](C)(C)Cc1ccccc1	-2%	?	35µM*	/	-98%	35µM*
Cc1ccc(-n2cc(CNC(C)c3cnn(C)c3C)c(-c3ccc(F)cc3)n2)cc1 (stereo not drawn)	17%	13µM*	/	?	-73%	?
CCNC(=S)N/N=C/c1cc(C)ccc1C	-3%	5%	0%	4.5µM*	-21%	i
COc1ccc(-c2cc(C)cc3c2OC(CNC(=O)c2cc(C(C)C)on2)C3)nn1 (stereo not drawn)	/	/	/	/	/	i
COc1ccccc1N1CCN(C(=O)c2ccccc2Oc2ccccc2)CC1	3%	0%	-1%	8.9µM*	-15%	i
C/C(=N\NC(=O)c1ccccc1NC(=O)c1ccc(Cl)cc1)c1ccncc1	-4%	4%	/	?	1.3µM*	i
COc1ccc(S(=O)(=O)Nc2ccccc2-c2nnn(CC(=O)Nc3ccccc3OC)n2)cc1	-3%	0%	-7%	?	-2%	i
COc1ccc(-c2nc3c4ccccc4ccn3c2CN2CCCCC2)cc1OC	19%	?	/	?	-25%	32µM*
CCOc1ccc(-c2nc(SCC(=O)NC3CCCC3)c(-c3ccccc3)[nH]2)cc1OC	/	-18%	/	?	-5%	/
c1ccc2c(Nc3nc(-c4ccncc4)nc4ccccc34)cccc2c1	18%	-16%	-23%	?	-64%	i
COc1ccc(C(=O)Nc2ncnc3nc[nH]c23)cc1	/	-4%	/	/	5%	/
COc1ccc(CN2CCN(C(C)=O)CC2)cc1OC1CCN(C(=O)c2ccc3[nH]c(C)c(C)c3c2)CC1	/	/	/	/	/	i
Cc1ccccc1C(=O)N1CCN(C(c2ccccc2)c2ccccc2)CC1	-4%	?	/	8.9µM*	-30%	?
Cc1ccc(OCCCN2C(=O)C(=O)c3cc(C)ccc32)cc1	-5%	10%	-27%	-6%	-11%	?
Cc1ccccc1NC(=O)Nc1ccc(C(F)(F)F)cc1	6%	-23%	38%	4.5µM*	-19%	i
COc1cc(C(CCN2CCOCC2)c2c(OC)cc(OC)c3c(-c4ccccc4)cc(=O)oc23)cc(OC)c1OC (stereo not drawn)	26%	?	-22%	?	11µM*	?
Oc1c(Br)cc(Br)c2cccnc12	-2%	?	22µM*!	?	-54%	?
CC(C)(C)OC(=O)[C@H](Cc1ccccc1)NC(=O)c1[nH]cnc1C(=O)Nc1ccccc1F	-3%	?	?	?	11µM*	18µM*
Cc1cc(C)c(NC(=O)C2CCN(c3nn4c(=O)cc(C)nc4s3)CC2)c(C)c1	/	?	1%	0%	-23%	i
Cc1cn(C2CC3OCC(NC(=O)C4CCCN4C(=O)OC(C)(C)C)C3O2)c(=O)[nH]c1=O (stereo not drawn)	/	-8%	/	/	7%	/
COc1ccc(-n2nc([N+](=O)[O-])c(=NCCc3ccc(C)cc3)n2O)cc1	22%	-30%	14%	?	-19%	i
SMILES	GLP-1R agonist	TGFb SMAD3 inh	ATXN2 expr inh	GLP1R inv ag	HepG2 tox	ATXN viability
CN(C)c1cc(N/N=C/c2ccc(Cl)cc2)nc(N(C)C)n1	-1%	?	1%	2.5µM*	-47%	i
Cc1ccc(NC(=O)C(Cc2c[nH]c3ccccc23)NC(=O)OCC(C)C)cc1 (stereo not drawn)	/	?	-16%	?	-33%	?
CCN(CC)S(=O)(=O)c1ccc2nc(NC(=O)c3cccnc3)sc2c1	/	-26%	17%	12%	-11%	i
CCn1c(CNc2ccc(Cl)cc2)nnc1SCC(=O)NCc1ccccc1	3%	0%	2%	?	-31%	i
Cc1cc(=O)n2c(C(=O)Nc3ccc(C)c(Cl)c3)c(C(=O)Nc3ccccc3)sc2n1	/	?	4%	0%	-15%	i
CCN(CC)S(=O)(=O)c1cccc(C(=O)Nc2cc(C)cc(C)c2)c1	4%	-7%	19%	2µM*	-43%	i
C#CCn1c(=NC(=O)c2ccc(S(=O)(=O)N3CCc4ccccc4C3)cc2)sc2cc(S(N)(=O)=O)ccc21	-31%	-8%	?	4µM*	2.8µM*	18µM*
C=C(C)CNC(=S)NN=C1c2ccccc2-c2ccccc21	11µM*	-14%	5%	?	-44%	/
COCCNc1nc(NCc2ccccc2F)c2sccc2n1	21%	0%	?	15%	-37%	?
CCCCCCCCCCCC(=O)OCC(O)C1OCC(O)C1O (stereo not drawn)	5%	/	/	/	/	/
COc1cc(NC(=O)N2CCN(c3cc(-c4noc(C)n4)ccc3C)CC2)cc(OC)c1OC	0%	-4%	14%	2%	-28%	i
CSCCC(NS(=O)(=O)c1ccc2c(c1)oc(=O)n2C)C(=O)Nc1ccc(Cl)cc1 (stereo not drawn)	-1%	-9%	9%	-22%	-12%	i

Screens as filed in PubChem BioAssay.
